Assay results: PubChem BioAssay AID1619 (SRMLSC, 2009)
Screen size: about 220,000 compounds; about 830 (0.38%) were called active.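 How the source made its calls: active means compound inhibiting the enzyme by more than half at any dose during confirmatory dose-response retesting; inconclusive means strong single-dose inhibitors picked by rank but not retested; inactive means the rest.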 Not all results are given here. Results with a measured potency or affinity are listed apart.

The molecules below were run against Leucine aminopeptidase (Plasmodium falciparum (isolate 3D7)) (UniProt Q8IL11) (assay: P. falciparum M17LAP inhibitors, primary screen, biochemical, fluorogenic H-Leu-NHMec substrate, 1536-well (AID 1619;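 further: plate controls were full reaction with DMSO carrier for no effect and no enzyme background for full effect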)). Conditions: recombinant M17LAP, H-Leu-NHMec fluorogenic kinetic assay; at 30 µM; stronger effect = higher value.
Chain of Leucine aminopeptidase (Plasmodium falciparum (isolate 3D7)) (Q8IL11 whole entry, looked up): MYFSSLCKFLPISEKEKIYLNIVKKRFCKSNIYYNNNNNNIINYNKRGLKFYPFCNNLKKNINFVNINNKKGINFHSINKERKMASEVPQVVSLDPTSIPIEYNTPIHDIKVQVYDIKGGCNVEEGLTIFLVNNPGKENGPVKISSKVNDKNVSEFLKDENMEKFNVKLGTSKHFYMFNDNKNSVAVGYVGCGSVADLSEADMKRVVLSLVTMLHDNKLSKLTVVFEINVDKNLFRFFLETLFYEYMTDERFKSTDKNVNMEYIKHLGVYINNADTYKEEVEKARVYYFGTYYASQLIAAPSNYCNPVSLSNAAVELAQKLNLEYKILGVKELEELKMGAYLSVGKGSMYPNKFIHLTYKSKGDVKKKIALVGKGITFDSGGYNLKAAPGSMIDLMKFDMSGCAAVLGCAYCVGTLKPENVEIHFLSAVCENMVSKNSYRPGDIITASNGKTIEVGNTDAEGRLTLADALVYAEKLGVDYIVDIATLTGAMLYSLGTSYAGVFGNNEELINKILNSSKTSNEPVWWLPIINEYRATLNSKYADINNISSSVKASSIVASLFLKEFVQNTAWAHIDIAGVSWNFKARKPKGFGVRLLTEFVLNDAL

inhibition, inactive:
C/C(=C\C(=O)c1ccccc1)Nc1ccc2c(c1)OCO2 -1.02%
CCOC(=O)c1cnc(SC)nc1Oc1cccc(NS(=O)(=O)c2ccccc2)c1 12.5%
COc1ccc(-c2nc(C)c(C(C)=O)n2O)cc1[N+](=O)[O-] 39.5%
O=C(COn1nnc2ccc(C(F)(F)F)cc21)Nc1c(Cl)cccc1Cl -14.4%
FC(F)(F)c1ccnc(NCc2ccco2)n1 5.81%
O=C(CN1C(=O)S/C(=C\C=C\c2ccccc2)C1=O)Nc1ccc(O)cc1 9.74%
O=C(CN1C(=O)S/C(=C\C=C\c2ccccc2)C1=O)Nc1ccc(C(=O)O)cc1 15.3%
Cc1ccc(C)c2nc(SCC(=O)N3CCCc4ccccc43)c(C#N)cc12 -4.2%
CC(=O)NCC(=O)N1CCCC(C(=O)c2ccc(-c3ccccc3)c(F)c2)C1 (stereo unspecified) -3.83%
Cc1cc(Nc2ccc([N+](=O)[O-])cc2)nc2ccccc12 13.7%
CCOc1ccc(NS(=O)(=O)c2ccc(NC(=O)[C@@H]3CCCC[C@@H]3C(=O)O)cc2)cc1 42.4%
CCOc1ccc(NC(=O)C2C3CC/C=C\CCC32)cc1 (stereo unspecified) 4.68%
CC(C)(C)c1ccc(Oc2ccc(NC(=O)C3CC=CCC3C(=O)O)cc2)cc1 (stereo unspecified) 3.52%
CCOc1ccc(NC(=O)C2CC(=O)OC2c2ccccc2)cc1 (stereo unspecified) -1.92%
CC1=C(C)CC(C(=O)Nc2ccc(C(N)=O)cc2)C(C(=O)O)C1 (stereo unspecified) 20.2%
CC(C)OC(=O)C1CC=CCC1C(=O)Nc1ccc(Cl)cc1 (stereo unspecified) 2.15%
CC(=O)c1ccn(S(=O)(=O)c2ccc(Cl)cc2)c1 9.38%
CC(=O)Nc1ccc(NC(=O)C2CCCN(c3nnc(-n4cccc4)s3)C2)cc1 (stereo unspecified) 4.4%
CCNC(=O)NCc1c(C)c(C)n(Cc2ccccc2)c1-n1cccc1 4.1%
CCOc1ccc2[nH]cc(C(=O)NCCCN3CCOCC3)c(=O)c2c1 4.64%
CCCCN1CNC(=S)N(CCc2ccc(OCC)c(OCC)c2)C1 4.53%
Cn1c(SCC(=O)c2ccc3c(c2)OCO3)nnc1C1COc2ccccc2O1 (stereo unspecified) 10.4%
C=CCn1c(SCC(=O)NCc2ccc3c(c2)OCO3)nnc1C1CCCCC1 20.8%
C=CCn1c(SCC(=O)Nc2cc(C)on2)nnc1C1COc2ccccc2O1 (stereo unspecified) 9.81%
Cc1nnc(SCC(=O)NCc2ccc3c(c2)OCO3)n1C -1.94%
O=c1[nH][nH]cc1C=Nc1ccccc1Cl 2.22%
Clc1ccc(OCc2nc(-c3ccncc3)no2)cc1 0.59%
COc1ccc(-c2[nH]n(-c3ccc([N+](=O)[O-])cc3)c(=O)c2C=NCc2ccncc2)cc1 -8.57%
CC(C)COC(=O)Nc1ccc(C(=O)O)cc1 13.3%
Cc1cc(C(F)F)n2nc(C(=O)Nc3ccccc3F)nc2n1 1.81%
O=C(O)CCCN1C(=O)/C(=C/c2cn(-c3ccccc3)nc2-c2cccs2)SC1=S 7.34%
O=C(O)CCCCCN1C(=O)/C(=C\c2cn(-c3ccccc3)nc2-c2cccs2)SC1=S -1.95%
Cn1c(=O)c(-c2cc(Br)ccc2N)nc2ccccc21 9.54%
CCOC(=O)c1c(NC(=O)c2ccoc2C)sc2c1CCC2 16.6%
NC(=O)c1c(NC(=O)C2CCCO2)sc2c1CCC2 (stereo unspecified) 40%
NC(=O)c1c(NC(=O)C2CCCO2)sc2c1CCCC2 (stereo unspecified) 25.2%
COC(=O)c1c(NC(=O)c2ccoc2C)sc2c1CCC2 -15.6%
O=c1cc(-c2ccc([N+](=O)[O-])cc2)c2cc3c(cc2[nH]1)OCCO3 0.51%
CCc1cccc(C)c1NC(=S)N(CCN(C)C)C(C)c1cccnc1 (stereo unspecified) 3.46%
CSc1nnc(-c2sc3cc(C(F)(F)F)cnc3c2-c2cccnc2)n1C 2.54%
COc1cc(OC)c2ccc(=O)oc2c1C(CC(=O)N1CCOCC1)c1ccc2c(c1)OCO2 (stereo unspecified) 11.3%
CCCc1cc(=O)[nH]c(SCCOc2ccc(Cl)cc2)n1 3.09%
CCN=C(NCC)SC1CC(=O)N(c2ccccc2)C1=O (stereo unspecified) 0.73%
Cn1cnc(S(=O)(=O)Nc2ccc(C(F)(F)F)cc2)c1 8.69%
COc1ccc(S(=O)(=O)Nc2ccc(C(F)(F)F)cc2)cc1OC 8.66%
Cc1cc(NC(=O)CN2CCCCC2C)no1 (stereo unspecified) 15.1%
CC(/C=N/NC(=O)CSc1nc(C)cc(C)n1)=C\c1ccccc1 11.7%
CC1=NNC(=O)C1CC(=O)N/N=C/C(Br)=C/c1ccccc1 (stereo unspecified) 15.5%
CC1C(=O)NN=C1C(=O)N/N=C\C(Br)=C\c1ccccc1 (stereo unspecified) 45.9%
COc1ccccc1/C=C/C=N/NC(=O)CC1C(=O)NN=C1C (stereo unspecified) 13.6%
CC(=C/c1ccccc1)/C=N/NC(=O)CSc1nc(C)cc(C)n1 22.8%
COc1ccccc1/C=C\C=N\NC(=O)CCn1nnc2ccccc21 4.22%
Cc1ccc(NC(=O)CCC(=O)N/N=C/C=C/c2ccccc2)cc1 16.5%
CC1=NNC(=O)C1CC(=O)N/N=C/C=C/c1ccccc1 (stereo unspecified) 19.3%
Cc1ccc(C(=O)Nc2cc(=O)n(C)c(=O)n2C)cc1C 1.37%
CCNC(=O)C/C(C)=N/NC(=O)C1CCCCC1 12.5%
CCn1ccnc1CN(C)Cc1nc(-c2ccc(C(=O)OC)cc2)no1 2.83%
O=C(CNS(=O)(=O)c1ccc(C(=O)N2CCOCC2)cc1)N1CCOCC1 -0.01%
COc1ccccc1NC(=S)N1CCC(c2nc3ccccc3o2)CC1 2.4%
CCOC(=O)CCn1c(=S)n(CCC(=O)OCC)c2ccccc21 9.93%
COc1ccc(N2CCN(CC(O)COc3ccc([N+](=O)[O-])cc3)CC2)cc1 (stereo unspecified) 4.37%
